Data: PubChem BioAssay (NCATS)
Records with an inconclusive call do not appear. The source made the active and inactive calls. Unless noted, calls come from the whole dose curve; as a rule, active = well fitted curve in the direction sought with a large enough effect; inconclusive = small, poorly fitted or top-dose-only effect, or another doubt; inactive = no such curve, though single readings can be large; an effect the other way counts as inactive or inconclusive.

Columns and labels:
[1] = target: Lysosomal acid glucosylceramidase (Homo sapiens) (UniProt P04062); assay: Glucocerebrosidase-p2 (AID 348; in the data active = potency below about 10 µM; note: potency is the fitted concentration of half-maximal effect); settings: purified GBA, blue fluorogenic substrate, 40 min
Procedure, shortened: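 Normal human glucocerebrosidase (0.2 nM) with blue fluorogenic substrate (80 uM final) in citrate/phosphate pH 5.9 with 10mM sodium taurocholate, 0.01% tween-20; 40 min RT, NaOH/glycine stop; fluorescence Ex 365/Em 440; AC50 from a titration from 0.6 nM upwards.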

[2] = AP1 Signaling Pathway (AID 357; active = well fitted curve in either direction with a large enough effect, not every such curve was filed as active;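 note: ME-180 reporter cells stimulated with EGF at its EC50 level; % is set by controls: 0 for no effect and ±100 for the full control effect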); settings: ME-180 AP-1-bla reporter, EGF-induced, beta-lactamase ratio, 5 h; at 7.69 µM (top of the series) unless noted
Procedure, shortened: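 Beta-lactamase reporter under AP-1 response element, ME-180 background. Stimulus: EC50 EGF. Compound exposure 5 h, 37 °C. Detection: CCF4, 2.5 h RT, 460/530 nm. Values: AC50 from titration.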

[3] = target: Cytochrome P450 1A2 (Homo sapiens) (UniProt P05177); assay: p450-cyp1a2 (AID 410; calls by dose curve; note: potency is the fitted concentration of half-maximal effect); settings: recombinant CYP1A2, luciferin-ME demethylation, luminescence; series mostly up to 57 µM
Procedure, shortened: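 20nM CYP1A2, 100uM Luciferin-ME (=Km), 100mM KPO4; cpd 10 min RT; +NADPH regen, 60 min RT; stop/detect 20 min; luminescence. Normalized to furafylline 57 uM = full inhibition.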

[4] = NFAT Signaling Pathway (AID 444; active = well fitted curve in either direction with a large enough effect, not every such curve was filed as active;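 note: carbachol stimulus at about its EC50 of 1 µM final; % is set by controls: 0 for no effect and ±100 for the full control effect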); settings: Jurkat NFAT-bla M1, carbachol, beta-lactamase ratio, 5 h; at 7.69 µM (top of the series) unless noted
Procedure, shortened: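 Jurkat cells with NFAT-driven β-lactamase reporter and co-expressed M1 receptor, stimulated with carbachol (final 1 uM, ~EC50), compound titration, 5 h at 37 °C. CCF4 loaded 1 h at RT; 460/530 nm ratio gave %activity and AC50.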

[5] = Stat Signaling Pathway (AID 446; active = well fitted curve in either direction with a large enough effect, not every such curve was filed as active;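 note: ME-180 cervical cancer cells given 40 pM IL-6 alongside compound; SIE-controlled beta-lactamase reporter measured as 460/530 nm FRET emission ratio; % is set by controls: 0 for no effect and ±100 for the full control effect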); settings: ME-180 SIE beta-lactamase reporter, IL-6 stimulated, 5 h; at 7.69 µM (top of the series) unless noted
Procedure, shortened: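 Emission at 460 and 530 nm (excitation 405 nm) reports SIE-controlled beta-lactamase in ME-180 cells. Cells received compound with 40 pM IL-6 for 5 hrs at 37 C; data scaled between 300 pM IL-6 and 125 nM JAK-inhibitor controls.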

[6] = target: Glucocorticoid receptor (Homo sapiens) (UniProt P04150); assay: GR-GFP Redistribution (AID 450;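 active = compounds whose dose series gives a full or clear partial fitted curve of increased nuclear translocation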; note: potency is the fitted concentration of half-maximal effect); settings: U2OS GR-GFP nuclear translocation, laser cytometry, 2 h
[7] = target: Glucocorticoid receptor (Homo sapiens) (UniProt P04150); assay: GR-EFC Redistribution (AID 451; calls by dose curve; note: potency is the fitted concentration of half-maximal effect); settings: CHO-K1 GR-EFC translocation, beta-gal luminescence, 2 h
Procedure, shortened: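 CHO-K1 cells expressing nuclear EA and GR-ED fragments of b-gal; compounds titrated up to 46 uM final, 2 h at 37 C. GR nuclear translocation read as complemented b-gal luminescence after 1 h RT detection.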

[8] = target: Mitogen-activated protein kinase 10 (Mus musculus) (UniProt Q61831); assay: JNK3 AlphaScreen Assay (AID 530; active = well fitted curve in either direction with a large enough effect, not every such curve was filed as active;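 note: kinase came from lysate of stimulated human HepG2 cells; signal reports phosphorylation of biotinylated GST-cJun 1-79 at Ser73 with 10 µM ATP; % is set by controls: 0 for no effect and ±100 for the full control effect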); settings: JNK3 lysate, c-Jun phosphorylation; series mostly up to 57.1 µM
Procedure, shortened: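 HepG2 lysate (IL-1b/TNFa pre-activated) + biotin-GST-cJun 1-79 + anti-pSer73 cJun; cpd titration, 15 min RT; ATP 10 uM start; Tris pH 7.6, MgCl2, DTT, vanadate; beads in EDTA buffer; AlphaScreen.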

[9] = target: 3',5'-cyclic-AMP phosphodiesterase 4B (Homo sapiens) (UniProt Q07343); assay: qHTS Assay for Inhibitors of PDE-IV (AID 607; active = well fitted activation curve with a large enough effect in the main read-out, with a control signal flat, not every such curve was filed as active; note: % of control where 0% means no effect); settings: HEK293 ACTOne CNG channel cells, membrane potential fluorescence; series mostly up to 22.9 µM
Procedure, shortened: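 The readout is membrane depolarisation from a cAMP-sensing CNG channel, detected with a potential dye at ex 535/em 590. Cells were HEK293-derived (endogenous PDE-IV) at 1000 cells/well, titrated up to 22.9 uM final.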

[10] = qHTS Assay for Lipid Storage Modulators (AID 1519; calls by dose curve); settings: Drosophila S3 cells, BODIPY lipid droplet/cell ratio, laser cytometry, cells loaded with oleic acid; for activity change, negative = inhibition: at 57.5 µM (top of the series)
Procedure, shortened: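 Cells seeded at 5,000 per well were treated with compounds over a concentration series and loaded with oleic acid (400 uM, as added). Lipid droplet fluorescence (488 nm excitation, 500-530 nm channel) was read by laser-scanning cytometry and normalized to 20 uM Triacsin C.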

[11] = target: Dual specificity protein kinase CLK4 (Homo sapiens) (UniProt Q9HAZ1); assay: qHTS Assay for Inhibitors of CDC-like Kinase 4 (Kinase-Glo Assay) (AID 1770); settings: recombinant Clk4, Kinase-Glo ATP depletion luminescence; series mostly up to 66.7 µM; note: % is set by controls: 0 for no effect and ±100 for the full control effect; nearly all actives have a fitted effect of over 65% in size
Procedure, shortened: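 Recombinant human Clk4 (25 nM) phosphorylated RS repeat peptide (100 uM) with 1 uM ATP in Tris pH 7.5/MgCl2/EGTA/DTT/Triton buffer for 4.5 h at room temperature. Residual ATP was quantified by Kinase-Glo luciferase luminescence.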

[12] = target: Dual specificity protein kinase CLK4 (Homo sapiens) (UniProt Q9HAZ1); assay: qHTS Assay for Inhibitors of CDC-like Kinase 4 (ADP-Glo Assay) (AID 1771); settings: recombinant CLK4, ADP-Glo luminescence; series mostly up to 80 µM; note: % is set by controls: 0 for no effect and ±100 for the full control effect; nearly all actives have a fitted effect of over 70% in size
Procedure, shortened: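 25 nM Clk4, 100 uM RS peptide, 1 uM ATP (final); 2 mM MgCl2, 0.5 mM EGTA, 2.5 mM DTT, 0.01% Triton X-100; 1 hr RT. ADP-Glo readout: ATP depletion 45 min, conversion/luciferase 30 min, luminescence.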

[13] = target: Dual specificity protein kinase CLK4 (Homo sapiens) (UniProt Q9HAZ1); assay: qHTS Assay for Inhibitors of CDC-like Kinase 4 (ADP-FP Assay) (AID 1795); settings: Transcreener ADP fluorescence polarization; series mostly up to 50 µM; note: % is set by controls: 0 for no effect and ±100 for the full control effect; nearly all actives have a fitted effect of over 60% in size
Procedure, shortened: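 Recombinant human Clk4 (6.25 nM) phosphorylated RS repeat peptide (100 uM) with 1 uM ATP in Tris pH 7.5/MgCl2/EGTA/DTT/Triton buffer for one hour. ADP was quantified by Transcreener competitive fluorescence polarization against an ADP calibration curve.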

[14] = target: Ubiquitin carboxyl-terminal hydrolase 1 (Homo sapiens) (UniProt O94782); assay: Inhibitors of USP1/UAF1: Pilot qHTS (AID 504865); settings: purified USP1/UAF1, Ub-rhodamine cleavage fluorescence; series mostly up to 54.9 µM;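 note: rhodamine fluorescence freed from ubiquitin-rhodamine substrate followed over time; top concentration of the series differs between compounds; % is set by controls: 0 for no effect and ±100 for the full control effect; nearly all actives have a fitted effect of over 35% in size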
Procedure, shortened: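 USP1/UAF1 complex (1nM) preincubated with compound 15 min at room temperature, then Ub-Rho substrate (150nM final) added. Fluorescence read kinetically at 480/540 nm, 6 reads every 60 seconds. Buffer: 50mM HEPES pH 7.8, 0.5mM EDTA, 0.1 mg/ml BSA, 1mM TCEP, 0.01% Tween-20.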

[15] = Primary qHTS for small molecule stabilizers of the endoplasmic reticulum resident proteome: Secreted ER Calcium Modulated Protein (SERCaMP) assay (AID 1508630); settings: SH-SY5Y GLuc-SERCaMP (Gaussia luciferase released on ER calcium loss) secretion, thapsigargin, luminescence; series mostly up to 38.4 µM; note: % is set by controls: 0 for no effect and ±100 for the full control effect
Procedure, shortened: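 The SH-SY5Y reporter protocol was run at 3 concentrations up to 38.3 uM (primary) or 11 concentrations (follow-up): 16 h compound, 100 nM thapsigargin for 4 h, then extracellular luciferase luminescence.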

[16] = target: Cytochrome P450 3A4 (Homo sapiens) (UniProt P08684); assay: qHTS Assay for Inhibitors and Substrates of Cytochrome P450 3A4 (AID 884); settings: recombinant CYP3A4, Luciferin-PPXE luminescence; series mostly up to 57.1 µM; note: nearly all actives have a fitted effect of over 50% in size; note: potency is the fitted concentration of half-maximal effect
Procedure, shortened: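 Luminescent readout of luciferin produced by CYP3A4 (20 nM) dealkylation of Luciferin-PPXE, 25 uM (its KM). NADPH-driven reaction ran 60 min at RT after 10 min compound preincubation; data scaled to 57 uM ketoconazole as 100% inhibition.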

[17] = target: Cytochrome P450 3A4 (Homo sapiens) (UniProt P08684); assay: qHTS Assay for Activators of Cytochrome P450 3A4 (AID 885); settings: recombinant CYP3A4, Luciferin-PPXE luminescence, 60 min; series mostly up to 57.1 µM; note: nearly all actives have a fitted effect of over 65% in size; note: potency is the fitted concentration of half-maximal effect
Procedure, shortened: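 Activators are scored by enhanced luminescence from CYP3A4 conversion of luciferin-PPXE (25uM, equal to KM) to luciferin, after 60 min at RT with an NADPH-regenerating system.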

[18] = qHTS Assay for Identification of Small Molecule Agonists for Hypoxia Response Element Signaling Pathway (AID 914; active = well fitted activation curve with a large enough effect in the signal ratio, with a control signal flat, not every such curve was filed as active; the % refers to the signal ratio; note: % of control where 0% means no effect); settings: ME-180 (cervical carcinoma) HRE-bla reporter, beta-lactamase ratio, CoCl2, 17 h; activation: stronger effect = higher value
Procedure, shortened: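 qHTS titration; ME-180 HRE-bla cells; EC50 CoCl2 co-treatment, 17 h at 37 degrees Celsius; CCF4 dye, ex 405nm, em 460nm and 530nm; %Activity from ratio; AC50.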

[19] = target: Cytochrome P450 2C9 (Homo sapiens) (UniProt P11712); assay: qHTS Assay for Inhibitors and Substrates of Cytochrome P450 2C9 (AID 883); settings: recombinant CYP2C9, luciferin-H luminescence, 60 min; series mostly up to 57.1 µM; note: % is set by controls: 0 for no effect and ±100 for the full control effect; nearly all actives have a fitted effect of over 60% in size
Procedure, shortened: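 Signal: luciferase luminescence reporting luciferin produced by CYP2C9. Conditions: 10nM enzyme, Luciferin-H 100uM at KM, 25mM KPO4, 37C, 60 min NADPH-driven reaction. Reference: 57uM sulphaphenazole as 100% inhibition.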

[20] = measured here: cell count channel max response
[21] = measured here: lipid channel max response

Chain of Dual specificity protein kinase CLK4 (Homo sapiens) (Q9HAZ1 whole entry, looked up): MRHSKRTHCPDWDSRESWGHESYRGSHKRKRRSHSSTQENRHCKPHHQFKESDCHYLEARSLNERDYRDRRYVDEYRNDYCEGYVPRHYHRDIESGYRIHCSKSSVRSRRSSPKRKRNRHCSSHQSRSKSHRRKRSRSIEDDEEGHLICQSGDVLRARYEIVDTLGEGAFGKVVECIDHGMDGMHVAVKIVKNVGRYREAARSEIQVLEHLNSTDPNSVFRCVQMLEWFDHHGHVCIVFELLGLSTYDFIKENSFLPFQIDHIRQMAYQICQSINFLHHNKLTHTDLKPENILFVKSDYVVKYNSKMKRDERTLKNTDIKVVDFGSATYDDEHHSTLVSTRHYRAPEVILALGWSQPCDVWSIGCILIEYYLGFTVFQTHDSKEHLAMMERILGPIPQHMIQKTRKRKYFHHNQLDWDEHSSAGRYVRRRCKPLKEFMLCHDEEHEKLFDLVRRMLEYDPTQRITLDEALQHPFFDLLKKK
Chain of Cytochrome P450 3A4 (Homo sapiens) (P08684 whole entry, looked up): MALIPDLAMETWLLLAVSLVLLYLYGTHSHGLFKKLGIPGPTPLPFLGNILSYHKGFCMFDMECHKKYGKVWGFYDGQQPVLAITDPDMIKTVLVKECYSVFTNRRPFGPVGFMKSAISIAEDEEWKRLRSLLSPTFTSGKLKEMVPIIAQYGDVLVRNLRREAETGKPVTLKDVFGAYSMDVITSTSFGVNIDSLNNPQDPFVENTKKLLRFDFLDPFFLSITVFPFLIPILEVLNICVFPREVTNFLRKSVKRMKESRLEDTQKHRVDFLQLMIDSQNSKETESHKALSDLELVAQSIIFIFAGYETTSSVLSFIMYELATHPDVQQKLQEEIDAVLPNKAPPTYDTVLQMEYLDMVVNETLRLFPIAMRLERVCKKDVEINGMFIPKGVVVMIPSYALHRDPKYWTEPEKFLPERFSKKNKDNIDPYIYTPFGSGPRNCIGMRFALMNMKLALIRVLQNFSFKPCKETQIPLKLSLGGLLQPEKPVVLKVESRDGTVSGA
Chain of Lysosomal acid glucosylceramidase (Homo sapiens) (P04062 whole entry, looked up): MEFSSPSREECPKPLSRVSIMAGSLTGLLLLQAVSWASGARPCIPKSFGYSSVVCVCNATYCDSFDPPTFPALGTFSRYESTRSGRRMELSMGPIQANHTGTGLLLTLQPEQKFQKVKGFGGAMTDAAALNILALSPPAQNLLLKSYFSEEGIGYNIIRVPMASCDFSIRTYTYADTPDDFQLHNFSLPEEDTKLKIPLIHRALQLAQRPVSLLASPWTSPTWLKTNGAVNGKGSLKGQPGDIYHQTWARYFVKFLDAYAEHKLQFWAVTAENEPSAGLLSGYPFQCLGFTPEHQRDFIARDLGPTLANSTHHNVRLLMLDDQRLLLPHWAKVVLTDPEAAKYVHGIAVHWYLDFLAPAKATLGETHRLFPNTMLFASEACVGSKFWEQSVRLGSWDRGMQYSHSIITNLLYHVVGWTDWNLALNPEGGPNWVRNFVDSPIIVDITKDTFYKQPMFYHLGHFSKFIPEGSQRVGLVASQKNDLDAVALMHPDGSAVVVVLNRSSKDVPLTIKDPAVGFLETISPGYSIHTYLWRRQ
Chain of Ubiquitin carboxyl-terminal hydrolase 1 (Homo sapiens) (O94782 whole entry, looked up): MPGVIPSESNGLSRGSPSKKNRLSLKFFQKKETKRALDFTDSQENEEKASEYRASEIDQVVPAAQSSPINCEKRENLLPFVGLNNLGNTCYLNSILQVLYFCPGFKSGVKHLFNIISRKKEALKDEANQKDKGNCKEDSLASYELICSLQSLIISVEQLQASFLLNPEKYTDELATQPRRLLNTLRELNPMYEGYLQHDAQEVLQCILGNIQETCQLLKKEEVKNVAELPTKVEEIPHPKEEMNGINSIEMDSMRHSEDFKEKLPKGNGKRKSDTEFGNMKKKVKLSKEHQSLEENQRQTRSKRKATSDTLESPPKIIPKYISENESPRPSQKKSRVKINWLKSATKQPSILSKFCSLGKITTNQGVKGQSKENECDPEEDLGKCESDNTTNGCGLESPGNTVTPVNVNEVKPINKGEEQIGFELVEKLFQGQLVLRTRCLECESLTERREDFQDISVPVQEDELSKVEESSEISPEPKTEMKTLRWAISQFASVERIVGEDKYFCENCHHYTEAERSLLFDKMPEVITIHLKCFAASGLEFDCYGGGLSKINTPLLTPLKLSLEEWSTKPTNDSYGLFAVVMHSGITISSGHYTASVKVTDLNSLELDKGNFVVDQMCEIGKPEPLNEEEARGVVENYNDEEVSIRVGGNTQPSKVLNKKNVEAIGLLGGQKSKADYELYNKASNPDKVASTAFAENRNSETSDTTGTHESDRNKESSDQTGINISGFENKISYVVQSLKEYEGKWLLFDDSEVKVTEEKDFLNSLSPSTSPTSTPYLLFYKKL
Chain of 3',5'-cyclic-AMP phosphodiesterase 4B (Homo sapiens) (Q07343 whole entry, looked up): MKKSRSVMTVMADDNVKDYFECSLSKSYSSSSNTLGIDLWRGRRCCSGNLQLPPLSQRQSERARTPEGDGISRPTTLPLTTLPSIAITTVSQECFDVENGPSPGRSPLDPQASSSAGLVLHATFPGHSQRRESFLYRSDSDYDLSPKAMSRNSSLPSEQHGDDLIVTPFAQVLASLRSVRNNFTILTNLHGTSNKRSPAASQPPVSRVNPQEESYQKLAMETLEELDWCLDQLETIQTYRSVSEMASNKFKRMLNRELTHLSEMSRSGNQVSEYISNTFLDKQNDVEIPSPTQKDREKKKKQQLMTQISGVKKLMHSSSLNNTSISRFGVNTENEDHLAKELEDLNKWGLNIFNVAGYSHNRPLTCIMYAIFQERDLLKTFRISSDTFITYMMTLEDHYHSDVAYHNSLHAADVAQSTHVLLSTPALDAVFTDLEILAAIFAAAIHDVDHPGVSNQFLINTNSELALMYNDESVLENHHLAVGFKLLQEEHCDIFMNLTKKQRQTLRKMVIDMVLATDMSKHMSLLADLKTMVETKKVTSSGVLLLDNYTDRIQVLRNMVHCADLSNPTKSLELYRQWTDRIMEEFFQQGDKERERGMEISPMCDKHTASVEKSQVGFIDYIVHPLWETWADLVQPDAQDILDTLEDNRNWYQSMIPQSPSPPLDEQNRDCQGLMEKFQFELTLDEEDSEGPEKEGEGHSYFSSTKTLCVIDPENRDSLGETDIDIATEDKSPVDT
Chain of Cytochrome P450 1A2 (Homo sapiens) (P05177 whole entry, looked up): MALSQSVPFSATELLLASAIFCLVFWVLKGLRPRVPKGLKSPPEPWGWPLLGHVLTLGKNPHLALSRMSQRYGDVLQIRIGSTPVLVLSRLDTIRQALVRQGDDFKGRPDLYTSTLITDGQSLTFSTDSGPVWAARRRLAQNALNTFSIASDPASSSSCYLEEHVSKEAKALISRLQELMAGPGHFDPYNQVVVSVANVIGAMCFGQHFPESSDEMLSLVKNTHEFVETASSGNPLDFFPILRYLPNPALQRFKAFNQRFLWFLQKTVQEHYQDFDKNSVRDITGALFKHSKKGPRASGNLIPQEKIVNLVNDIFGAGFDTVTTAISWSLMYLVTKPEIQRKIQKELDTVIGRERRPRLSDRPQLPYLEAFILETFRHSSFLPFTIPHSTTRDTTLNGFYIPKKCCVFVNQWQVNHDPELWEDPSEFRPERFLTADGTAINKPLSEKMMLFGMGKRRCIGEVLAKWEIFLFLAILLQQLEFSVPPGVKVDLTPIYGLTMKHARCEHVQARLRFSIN
Chain of Glucocorticoid receptor (Homo sapiens) (P04150 whole entry, looked up, the tested form may be a part): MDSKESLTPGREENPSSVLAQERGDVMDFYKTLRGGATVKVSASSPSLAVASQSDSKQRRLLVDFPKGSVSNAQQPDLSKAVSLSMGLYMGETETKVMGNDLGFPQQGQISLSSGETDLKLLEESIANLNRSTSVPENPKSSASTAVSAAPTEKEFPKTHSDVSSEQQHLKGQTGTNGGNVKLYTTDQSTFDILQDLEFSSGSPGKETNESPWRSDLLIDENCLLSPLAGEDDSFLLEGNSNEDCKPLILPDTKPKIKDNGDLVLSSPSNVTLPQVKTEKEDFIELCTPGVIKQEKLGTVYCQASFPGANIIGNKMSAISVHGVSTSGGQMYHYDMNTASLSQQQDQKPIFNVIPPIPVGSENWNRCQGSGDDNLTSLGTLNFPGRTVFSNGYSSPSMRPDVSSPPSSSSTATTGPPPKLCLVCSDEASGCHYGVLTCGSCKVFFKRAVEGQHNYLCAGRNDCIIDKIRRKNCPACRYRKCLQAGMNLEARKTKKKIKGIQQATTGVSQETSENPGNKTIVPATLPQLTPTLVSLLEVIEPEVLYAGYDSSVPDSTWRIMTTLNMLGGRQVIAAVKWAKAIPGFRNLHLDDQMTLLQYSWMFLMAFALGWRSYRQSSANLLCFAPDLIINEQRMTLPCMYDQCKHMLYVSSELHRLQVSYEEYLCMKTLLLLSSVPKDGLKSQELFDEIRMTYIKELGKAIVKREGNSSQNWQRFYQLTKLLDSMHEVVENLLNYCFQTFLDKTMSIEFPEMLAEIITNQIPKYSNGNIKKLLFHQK
Chain of Cytochrome P450 2C9 (Homo sapiens) (P11712 whole entry, looked up): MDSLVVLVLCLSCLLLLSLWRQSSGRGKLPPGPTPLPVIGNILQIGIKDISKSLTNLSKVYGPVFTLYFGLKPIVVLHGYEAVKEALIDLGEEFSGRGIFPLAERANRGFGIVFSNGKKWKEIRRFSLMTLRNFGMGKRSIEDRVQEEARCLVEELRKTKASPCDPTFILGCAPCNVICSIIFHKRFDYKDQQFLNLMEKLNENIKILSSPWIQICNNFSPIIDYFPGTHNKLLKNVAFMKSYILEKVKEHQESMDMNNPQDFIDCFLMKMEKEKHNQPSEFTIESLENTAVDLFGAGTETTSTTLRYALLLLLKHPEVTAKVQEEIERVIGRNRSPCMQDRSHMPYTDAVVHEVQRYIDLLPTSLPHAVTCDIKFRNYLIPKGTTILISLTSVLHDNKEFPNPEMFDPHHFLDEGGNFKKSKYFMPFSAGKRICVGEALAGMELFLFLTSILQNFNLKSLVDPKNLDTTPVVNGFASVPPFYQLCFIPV

Cc1nc2cnc(N3CCN(C)CC3)nc2n(C)c1=O
inactive: Potency [1] > 11.4 µM | activity change, negative = inhibition [2] 2.98% | activity change, negative = inhibition [4] 8.62% | activity, negative = inhibition [5] -15% | Potency [6] > 9.22 µM | Potency [7] > 46 µM | outcome [8] | Potency [9] | activity change, negative = inhibition [10] 3.28% | Potency [11] | Potency [12] | Potency [13] | Potency [14] | Potency [15]
active: Potency [3] 12.6 µM
7.23%: max response [10, 21]
5.81%: max response [10, 20]

Cc1nc2cnc(N3CCN(C)CC3)nc2n(CCC#N)c1=O
9.36%: max response [10, 21]
inactive: Potency [1] > 11.4 µM | activity change, negative = inhibition [2] 9.68% | activity change, negative = inhibition [4] -13.7% | activity, negative = inhibition [5] -9.15% | Potency [6] > 9.22 µM | Potency [7] > 46 µM | outcome [8] | Potency [9] | activity change, negative = inhibition [10] 4.33% | Potency [11] | Potency [12] | Potency [13] | Potency [14] | Potency [15]
active: Potency [3] 12.6 µM
7.54%: max response [10, 20]

CNc1cc(-c2ccccc2C(F)(F)F)ncn1
21.2%: max response [10, 21]
active: Potency [3] 15.8 µM | Potency [17] 15.8 µM
inactive: Potency [1] > 11.4 µM | activity change, negative = inhibition [2] 4.62% | activity change, negative = inhibition [4] 1.13% | activity, negative = inhibition [5] 7.97% | Potency [6] > 46 µM | Potency [7] > 46 µM | outcome [8] | Potency [9] | Potency [16] | activation [18] 17.1% | activity change, negative = inhibition [10] 1.87% | Potency [11] | Potency [12] | Potency [13] | Potency [14] | Potency [15]
21.4%: max response [10, 20]

N#CCCn1c(=O)c(-c2ccc(Cl)cc2)nc2cnc(Oc3ccccc3)nc21
24.2%: max response [10, 21]
19.6%: max response [10, 20]
inactive: Potency [1] > 11.4 µM | activity change, negative = inhibition [2] -26.3% | activity change, negative = inhibition [4] -9.95% | activity, negative = inhibition [5] -6.74% | Potency [6] > 9.22 µM | Potency [7] > 46 µM | outcome [8] | Potency [9] | activity change, negative = inhibition [10] 4.78% | Potency [11] | Potency [12] | Potency [13] | Potency [14] | Potency [15]
active: Potency [3] 0.501 µM

CC(=O)NCCNc1ncncc1-c1ccccc1C
active: Potency [3] 25.1 µM | Potency [16] 2.51 µM
17.2%: max response [10, 20]
inactive: Potency [1] > 11.4 µM | activity change, negative = inhibition [2] 10.6% | activity change, negative = inhibition [4] 5.27% | activity, negative = inhibition [5] 8.22% | Potency [6] > 46 µM | Potency [7] > 46 µM | outcome [8] | Potency [9] | activity change, negative = inhibition [19] 19.5% [at 2.29 µM] | Potency [17] | activity change, negative = inhibition [10] 6.81% | Potency [11] | Potency [12] | Potency [13] | Potency [14] | Potency [15]
23%: max response [10, 21]
